This note sets out measurements from PubChem BioAssay (NCATS).

Inconclusive results are not listed. A number with no mark means an inactive call. Calls of active or inactive are those of the source. The call rests on the fitted dose curve.
On the % scale 0 is the no-effect control and ±100 the full control effect.

The test deals with Nucleoprotein (Lymphocytic choriomeningitis virus (strain Armstrong)) (UniProt P09992). As to the kind of experiment: qHTS for Inhibitors of the Functional Ribonucleoprotein Complex (vRNP) of Lymphocytic Choriomeningitis Arenaviruses (LCMV): LCMV Primary Screen - GLuc reporter signal (AID 1347086). Further: nearly all actives have a fitted effect of over 70% in size. The conditions noted are these: LCMV minigenome vRNP cell assay, Gaussia luciferase reporter; series mostly up to 57.5 µM; activity change, negative = inhibition: at the top concentration.
Chain of Nucleoprotein (Lymphocytic choriomeningitis virus (strain Armstrong)) (P09992 whole entry, looked up): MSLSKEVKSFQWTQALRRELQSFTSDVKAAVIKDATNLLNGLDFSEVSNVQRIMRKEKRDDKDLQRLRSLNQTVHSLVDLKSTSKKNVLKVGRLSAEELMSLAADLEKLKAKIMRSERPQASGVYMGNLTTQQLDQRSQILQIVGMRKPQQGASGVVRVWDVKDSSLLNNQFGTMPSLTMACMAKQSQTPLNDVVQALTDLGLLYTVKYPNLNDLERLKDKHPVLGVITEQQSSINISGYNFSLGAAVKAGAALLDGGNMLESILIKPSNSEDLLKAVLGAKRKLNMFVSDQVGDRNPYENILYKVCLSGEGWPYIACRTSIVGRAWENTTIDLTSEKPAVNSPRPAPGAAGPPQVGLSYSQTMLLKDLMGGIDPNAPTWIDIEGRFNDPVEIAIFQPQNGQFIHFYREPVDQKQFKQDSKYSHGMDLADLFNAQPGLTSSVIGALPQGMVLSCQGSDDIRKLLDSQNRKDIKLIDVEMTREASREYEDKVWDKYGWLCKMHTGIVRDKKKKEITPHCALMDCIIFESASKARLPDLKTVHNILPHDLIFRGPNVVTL
Turning to `CC1CC(OC(=O)C(O)c2ccccc2)CC(C)(C)N1C` (centres undefined), the “activity change, negative = inhibition” value is 13.6%.

For `CN1CCN(C2=Nc3cc(F)ccc3Cc3ccccc32)CC1`, the “activity change, negative = inhibition” value was -1.51%.

Turning to `CO[C@]1(NC(=O)CSC(F)F)C(=O)N2C(C(=O)O)=C(CSc3nnnn3CCO)CO[C@H]21`, the “activity change, negative = inhibition” value was 7.3%.

Take `CCn1ccnc1CC1COc2ccccc2O1` (centres undefined): the Potency entry is “inactive”.

In the case of `COc1ccccc1OC(=O)Oc1ccccc1OC`, the “activity change, negative = inhibition” value was 29.4%.

Turning to `O=c1[nH]sc2cc(Cl)ccc12`, the “activity change, negative = inhibition” value is -88%.

As to `CCOC(=O)c1ccc(NC(=O)CN2CCCCC2)cc1`, the “activity change, negative = inhibition” value is 3.65%.

For `CCOCCOC(=O)/C=C/c1ccc(OC)cc1`, the “activity change, negative = inhibition” value was -12.4%.

Turning to `CN1CCCCC1CCN1c2ccccc2Sc2ccc(S(C)=O)cc21` (centres undefined), the “activity change, negative = inhibition” value is 1.58%.

Regarding `C[C@]12CC[C@H]3[C@@H](CCC4=CC(=O)CC[C@@]43C)[C@@H]1CC[C@@H]2C(=O)CO`, the Potency result was “inactive”.

Regarding `Cc1ccc(Nc2c(F)cccc2Cl)c(CC(=O)O)c1`, the “activity change, negative = inhibition” value was -3.66%.

`CC(C)(C)NCC(O)COc1cccc2c1CCC(=O)N2` (centres undefined): the “activity change, negative = inhibition” value was 25%.

Turning to `CCCN(CCC)C(=O)C(CCC(=O)O)NC(=O)c1ccccc1` (centres undefined), the Potency entry was “inactive”.

On to `CCCCNc1cc(C(=O)O)cc(S(N)(=O)=O)c1Oc1ccccc1`, for which the Potency result was “inactive”.

As to `O=C(Oc1cccc2cccnc12)c1ccccc1`, the “activity change, negative = inhibition” value is -72.3%.

With `C[C@@H]1CC[C@@]2(OC1)O[C@H]1C[C@H]3[C@@H]4CC[C@H]5C[C@@H](O)CC[C@]5(C)[C@H]4CC(=O)[C@]3(C)[C@H]1[C@@H]2C`, the activity change, negative = inhibition was 19.7% [at 5.82 µM].

For `NCCc1ccc(O)c(O)c1`, the Potency entry was “inactive”.

`CC(=O)N1CCN(c2ccc(O)cc2)CC1`: the “activity change, negative = inhibition” value was 20.7%.

On to `O=C(O)/C=C/c1ccc(Cn2ccnc2)cc1`, for which the “activity change, negative = inhibition” value is 8.38%.

Turning to `CCN(CC)CCOC(=O)C(c1ccccc1)c1ccccc1`, the “activity change, negative = inhibition” value was 9.35%.

In the case of `O=C(CCCCCCCCC#CI)Oc1ccccc1`, the “activity change, negative = inhibition” value was -0.833%.

As for `OCC(O)CN1CCN(c2ccccc2)CC1` (centres undefined), the “activity change, negative = inhibition” value is 31.1%.

Take `Cc1cccc(C)c1NC(=O)CN1CCCC1`: the “activity change, negative = inhibition” value was 1.73%.

Consider `C/C=C/c1ccc(O)c(OC)c1`, for which the “activity change, negative = inhibition” value is -3.21%.

Take `CCN(CC)CC(=O)OCC(=O)[C@@]1(O)CC[C@H]2[C@@H]3CCC4=CC(=O)CC[C@]4(C)[C@H]3[C@@H](O)C[C@@]21C`: the “activity change, negative = inhibition” value was 22.6%.

Consider `NS(=O)(=O)c1ccc(N2CCCCS2(=O)=O)cc1`, for which the “activity change, negative = inhibition” value is 17.3%.

With `CN(C)CCCO[C@@H]1[C@H]2OC(C)(C)O[C@H]2O[C@@H]1C(O)CO` (some centres undefined), the “activity change, negative = inhibition” value is 2.04%.

`O=C1N(c2ccccc2)c2ccccc2C1(Cc1ccncc1)Cc1ccncc1`: the Potency result was “inactive”.

For `Nc1nc2ncc(CNc3ccc(C(=O)N[C@@H](CCC(=O)O)C(=O)O)cc3)nc2c(=O)[nH]1`, the Potency result is “inactive”.

Take `Cl/C(=C\n1cncn1)c1ccc(Cl)cc1Cl`: the “activity change, negative = inhibition” value is 4.54%.

Take `c1ccc(OCc2ccc(CCCN3CCOCC3)cc2)cc1`: the “activity change, negative = inhibition” value is -14.8%.

With `CCCCN(CCCC)CC(O)c1cc(Cl)cc2c1-c1ccc(Cl)cc1/C2=C/c1ccc(Cl)cc1` (centres undefined), the “activity change, negative = inhibition” value was -36.8%.

For `CCC(C)(C)c1ccc(CC(C)CN2C[C@@H](C)O[C@@H](C)C2)cc1` (some centres undefined), the Potency entry was “inactive”.

Take `O=C(O)c1cccnc1Nc1cccc(C(F)(F)F)c1`: the Potency result is “inactive”.

For the molecule `CCCC(=O)O[C@]1(C(=O)CCl)[C@@H](C)C[C@H]2[C@@H]3CCC4=CC(=O)C=C[C@]4(C)[C@@]3(F)C(=O)C[C@@]21C`, the “activity change, negative = inhibition” value is -3.93%.

As to `COC(=O)Nc1nc2ccc(S(=O)c3ccccc3)cc2[nH]1` (centres undefined), the Potency entry is “inactive”.

As for `CC1=C(C(=O)O)N2C(=O)[C@@H](NC(=O)[C@H](N)C3=CCC=CC3)[C@H]2SC1`, the Potency entry is “inactive”.

With `COC(=O)[C@H]1[C@H]2C[C@@H]3c4[nH]c5cc(OC)ccc5c4CCN3C[C@H]2C[C@@H](OC(=O)COc2ccc(OC)cc2)[C@@H]1OC`, the “activity change, negative = inhibition” value is 4.95%.

`CN1CCCN=C1COC(=O)C(O)(c1ccccc1)C1CCCCC1` (centres undefined): the “activity change, negative = inhibition” value is 6.94%.
